Screens: PubChem, National Center for Advancing Translational Sciences (NCATS)
The sample as a whole holds a higher share of hits than the screen did.
Cycloheximide cs: affects cycloheximide protein synthesis inhibition readout, counter-screen; cell reporter, cycloheximide protein synthesis inhibition counterscreen; max response, %; 12% of 300,000 active; AID 2314; in the data active = max response mostly above about 13%, no sharp cut-off; inactive = mostly below about 14%; also: read at 38.3 µM for the half of the compounds with a filed dose; 0% is about no effect
Shiga toxin inh: blocks Shiga toxin action in Vero cells. Vero cells, Shiga toxin protein synthesis inhibition reporter. inhibition, % at 38.7 µM. 9.2% of 290,000 active. AID 2315; in the data active = inhibition mostly above about 28%, no sharp cut-off; inactive = mostly below about 43%; also: 0% is about no effect
RE007 growth inh: less growth of the S. pombe RE007 Vpr strain | S. pombe RE007 Vpr strain, BacTiter-Glo ATP luminescence, 24 h | Potency, µM (highest dose often 92.2 µM), without a hit: at the highest dose activity change, negative = less growth, most hits filed as inhibitors | 0.21% of 360,000 active; active = well fitted falling curve with a large enough effect; inconclusive = small, poorly fitted or top-dose-only effect; inactive = no such curve, though single readings can be large or run the other way; also: potency is read from the fitted curve at half-maximal effect; % is scaled to controls: 0 for no effect and ±100 for the full control effect; nearly all actives have a fitted effect of over 50% in size
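Fission yeast strain RE007, carrying one chromosomally integrated HIV-1 vpr copy, was seeded at OD 0.01 in PMG+AL medium with 23 nL pinned compound. After 24 h at 30 °C and 99% humidity, viability was read by BacTiter-Glo luminescence.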
FBPA Giardia inh: Giardia lamblia aldolase inhibition; purified Giardia FBPA; 0.71% of 290,000 active; A8B2U2; AID 2451; Potency, µM (titrated, usually from 59.6 µM), inactives show at the top dose activity, negative = inhibition, actives largely listed as inhibitors; also: potency is read from the fitted curve at half-maximal effect; % is scaled to controls: 0 for no effect and ±100 for the full control effect; nearly all actives have a fitted effect of over 55% in size
Target sequence (A8B2U2 whole entry, looked up): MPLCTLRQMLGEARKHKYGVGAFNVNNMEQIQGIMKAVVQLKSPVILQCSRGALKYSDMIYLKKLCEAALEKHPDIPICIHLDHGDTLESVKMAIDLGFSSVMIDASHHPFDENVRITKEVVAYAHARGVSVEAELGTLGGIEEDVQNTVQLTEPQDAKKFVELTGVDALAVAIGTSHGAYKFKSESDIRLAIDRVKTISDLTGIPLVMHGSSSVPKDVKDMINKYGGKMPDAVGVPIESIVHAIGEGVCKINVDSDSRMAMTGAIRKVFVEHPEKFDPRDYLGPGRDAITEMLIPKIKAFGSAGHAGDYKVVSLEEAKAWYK
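40 nM FBPA preincubated 10 min at RT with compound (up to 57.5 uM final), then substrate plus GAPDH/TPI/NAD/arsenate coupling and diaphorase/resazurin added. Fluorescence read after 20 min at RT, 525/598 nm.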
LmPK inh: blocks Leishmania mexicana pyruvate kinase activity; Q27686; purified LmPK, Kinase-Glo ATP luminescence, 1 h; Potency, µM (top dose mostly 57.5 µM), for the others: top-dose activity change, negative = inhibition, most hits filed as inhibitors; 0.37% of 290,000 active; also: potency is read from the fitted curve at half-maximal effect; % is scaled to controls: 0 for no effect and ±100 for the full control effect
Target sequence (Q27686 whole entry, looked up): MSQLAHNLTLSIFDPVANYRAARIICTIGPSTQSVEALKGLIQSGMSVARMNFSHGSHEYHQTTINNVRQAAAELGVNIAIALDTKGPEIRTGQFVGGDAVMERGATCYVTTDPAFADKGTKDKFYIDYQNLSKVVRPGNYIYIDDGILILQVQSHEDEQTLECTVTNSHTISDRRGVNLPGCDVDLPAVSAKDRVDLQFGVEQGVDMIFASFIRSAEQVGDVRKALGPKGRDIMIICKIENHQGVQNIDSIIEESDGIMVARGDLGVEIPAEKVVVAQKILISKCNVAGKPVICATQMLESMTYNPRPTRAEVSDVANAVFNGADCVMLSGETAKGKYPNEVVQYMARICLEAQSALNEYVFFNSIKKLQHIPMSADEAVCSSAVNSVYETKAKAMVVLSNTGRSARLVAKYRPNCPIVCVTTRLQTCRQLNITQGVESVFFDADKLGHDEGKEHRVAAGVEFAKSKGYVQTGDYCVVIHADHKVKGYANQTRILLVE
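Pyruvate kinase activity monitored as ATP production (luciferase luminescence). Conditions: 0.1 nM enzyme, 0.5 mM PEP, 0.1 mM ADP, 1 h, RT; normalized against uninhibited and no-enzyme wells.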
Tb PYK inh: blocks Trypanosoma brucei pyruvate kinase | TbPYK enzyme, Kinase-Glo Plus ATP luminescence, 45 min | Potency, µM (top dose mostly 76.8 µM), for the others: at the top dose activity, negative = inhibition, actives largely listed as inhibitors | AID 624173 | 0.12% of 410,000 active; also: potency is read from the fitted curve at half-maximal effect; % is scaled to controls: 0 for no effect and ±100 for the full control effect; nearly all actives have a fitted effect of over 50% in size
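Assay buffer: 50 mM TEA pH 7.2, 100 mM KCl, 10 mM MgCl2, 0.05% BSA, 0.01% Tween-20. Pyruvate kinase from T. brucei plus substrate met compound, then ADP (130 uM final). Luminescence was read post 45 min RT.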
* marks the source's active call; other numbers are inactive results; ? = inconclusive; / = no result given; + = active, no number; [ ] = remark or other dose. Unless noted, calls follow the shape of the dose curve; as a rule, active = well fitted curve in the direction sought with a large enough effect; inconclusive = small, poorly fitted or top-dose-only effect, or another doubt; inactive = no such curve, though single readings can be large; an effect the other way counts as inactive or inconclusive.

SMILES | Cycloheximide cs | Shiga toxin inh | RE007 growth inh | FBPA Giardia inh | LmPK inh | Tb PYK inh
CCC(=O)Nc1ccc2ccccc2c1 | 21.0 | 26.6 | -3.7% | 0.2% | -1.2% | -4.8%
CCOc1ccc(N(CC(=O)NCCSCc2ccc(Cl)cc2)S(C)(=O)=O)cc1 | 0.8 | -3.3 | 6.5% | -3.9% | 0.7% | -2.2%
O=c1cc(CNc2cc(Cl)ccc2Cl)nc2sccn12 | 29.3* | 28.0 | -11.6% | -17.1% | 2.9% | 1.1%
CC1=Nc2cc(C(=O)NCCc3ccc(Cl)cc3)ccc2Sc2ccc(C)cc21 | / | / | / | / | / | -4.0%
O=c1ccc(-c2ccccc2)nn1Cc1ccccc1 | / | / | 7.1% | / | / | -1.2%
CC(C)n1c(-c2ccc(N(C)C)cc2)nc2ccccc21 | 28.7* | 113.5* | -21.5% | 10.2% | -7.9% | -15.0%
O=C(/C=C/NCc1cccnc1)c1ccc(-c2ccccc2)cc1 | 33.4* | 90.5* | -28.2% | 8.0% | -5.4% | -5.0%
COc1ccc2nc(SC)c(C#N)cc2c1 | 16.6 | 38.2 | 2.9% | 0.1% | -3.9% | -0.4%
O=C(COc1ccc(F)cc1)Nc1ccc(S(=O)(=O)Nc2ncccn2)cc1 | / | / | 26.0% | / | / | 7.2%
CC(C)SCCCCOc1ccc2ccccc2c1 | 39.0* | 32.8 | -23.0% | 6.0% | -7.1% | 2.1%
COc1ccc(C2=NN(S(C)(=O)=O)C(c3ccc4nccnc4c3)C2)cc1 (centres undefined) | 79.0* | 60.2* | 0.1% | 2.3% | -6.2% | -1.3%
O=C(Nc1ccc2[nH]ncc2c1)c1ccccc1Cl | 16.1* | 21.8 | -9.4% | -8.0% | -1.3% | -1.4%
COc1ccc2cnn(CCOc3ccccc3)c(=O)c2c1OC | 34.0* | 59.2 | -0.9% | 1.3% | -1.9% | -0.1%
O=C(NCCCN1CCOCC1)c1sc2cc([N+](=O)[O-])ccc2c1Cl | 9.7 | 5.8 | -0.1% | 2.51µM* | -1.5% | ?
COc1ccccc1C/C(N)=N/OC(=O)c1ccc2c(c1)OCO2 | 44.3* | 104.5* | -11.0% | -1.9% | -0.3% | -6.4%
Cc1ccc(CNC(=O)C2CCC(=O)N(CCc3ccccc3)C2)s1 (centres undefined) | 54.4* | 34.3 | -15.2% | 9.7% | -0.6% | 0.0%
COc1cc(OC)c(NC(=O)C2CCN(S(=O)(=O)c3ccc4c(c3)CC(C)N4C(C)=O)CC2)cc1Cl (centres undefined) | 17.1* | -4.1 | 0.1% | -3.7% | 0.7% | 3.2%
CC1CCN(c2oc(/C=C/c3ccc(F)cc3)nc2C#N)CC1 | / | / | / | / | / | -5.6%
Cc1cc(NC(=O)Nc2cccs2)no1 | 16.0* | 19.2 | -4.8% | -11.1% | 2.4% | -8.6%
CCOC(=O)c1ccc(-c2ccc3c(c2)CCC3)nc1C | 28.9* | 93.3* | -23.8% | 1.8% | -4.1% | 2.5%
COc1c2c(nc3occc13)C(CC=C(C)C)(OC)C(=O)C=C2 (centres undefined) | -1.5 | -7.1 | 3.5% | 1.9% | -10.4% | -1.0%
COc1ccc(NC2CCCN(C(=O)CCc3ccncc3)C2)cc1OC (centres undefined) | 45.0* | -11.8 | 8.8% | ? | 4.8% | 39.7%
CCCn1c2ccccc2c2cnn(CC(=O)NCCc3cc(OC)ccc3OC)c(=O)c21 | / | / | / | / | / | -1.9%
CCOC(=O)CSc1nc(N)c(C#N)cc1C#N | 22.9 | 41.9* | 0.2% | -4.4% | -0.7% | 3.5%
CC(=O)Nc1ccc2c(c1)C(=O)c1cccc(C(=O)O)c1-2 | / | / | -18.1% | / | / | 2.5%
SMILES | Cycloheximide cs | Shiga toxin inh | RE007 growth inh | FBPA Giardia inh | LmPK inh | Tb PYK inh
COC(=O)c1ccc(-c2nc3ccccc3[nH]2)cc1 | 63.4* | + | ? | -0.4% | ? | -21.1%
Cc1ccc(OCCn2c(=O)n(C)c3ccccc32)cc1 | 42.3* | 104.5* | -9.2% | -7.0% | 5.9% | -3.5%
COc1ccc(NC(=O)Nc2ccc(F)cc2F)c(C)c1 | 35.1* | 20.2 | -2.9% | -14.6% | -3.5% | 9.9%
O=C1C(Nc2ccccc2)=C(N2CCCCC2)C(=O)c2ccccc21 | 31.1* | 72.5* | ? | ? | -9.0% | -15.2%
CCCOc1ccc2ccccc2c1/C=C1\SC(=O)NC1=O | -0.8 | / | -26.0% | ? | 4.2% | 6.8%
O=C(O)c1ccc(NS(=O)(=O)c2cccc(C(=O)Nc3cccc(C(=O)O)c3)c2)cc1 | 3.7 | 5.8 | -13.4% | -8.9% | -7.5% | 10.7%
COC(=O)[C@@H](NC(=O)CCc1nnc(-c2ccsc2)o1)C(C)C | 49.9* | 30.5 | 22.5% | 0.5% | -3.1% | -5.1%
NNC(=O)c1cc2c(s1)CCCCCC2 | -2.2 | -3.5 | 32.8% | -8.9% | 3.6% | 4.5%
O=C(CCC1CCCN(C(=O)Cc2cccc(F)c2)C1)N1CCN(c2ccccn2)CC1 (centres undefined) | 49.9* | 70.6* | -4.1% | 18.5% | 4.4% | 3.6%
O=C(Nc1cccc([N+](=O)[O-])c1)c1ccc([N+](=O)[O-])o1 | / | / | -18.4% | / | / | 6.5%
CC(=O)NC1=NN(C(C)=O)C(C)(c2ccc(C)o2)S1 (centres undefined) | 18.9* | 22.3 | -8.9% | 0.4% | -6.1% | 2.1%
COc1ccc(CNC(=O)c2ccc(SC)cc2OC)cc1 | 1.0 | -8.5 | -12.8% | -0.4% | -2.1% | -5.1%
COc1cc(-c2nnn(CC(=O)Nc3ccc(OC(F)(F)F)cc3)n2)cc(OC)c1OC | / | / | / | / | / | 1.4%
CC1CCCCN1C(=O)CSc1ccc(-c2ccc(F)cc2)nn1 (centres undefined) | 18.9* | 41.3 | -1.4% | 1.2% | 5.0% | -6.5%
COC(=O)CCC(NC(=O)c1cc(-c2ccc3c(c2)OCCO3)oc1C)C(=O)OC (centres undefined) | 15.7 | 17.6 | -15.2% | -0.1% | 4.7% | 0.0%
Cc1ccsc1/C=N/Nc1ccc(C(=O)O)cc1 | -2.7 | 4.0 | -7.1% | -6.9% | 1.4% | -15.1%
Cc1cccc(-n2ncc(C(=O)NCc3ccccn3)c2C2CCN(C(=O)OC(C)(C)C)CC2)c1 | / | / | / | / | / | 4.9%
COC(=O)/C=C1\C(=O)N(c2nc3ccc(OC)cc3s2)C(=S)N1c1ccc(F)cc1 | 0.7 | -9.6 | / | 5.2% | 3.3% | /
FC(F)(F)c1cnc(COc2ccc(Cl)cc2Cl)c(Cl)c1 | 17.1* | 66.0* | -23.4% | -0.1% | -4.0% | 3.2%
C/C(Cn1nnc([N+](=O)[O-])n1)=N\NC(=O)c1ccccc1 | 24.2* | 54.1* | -23.5% | ? | 1.5% | -12.4%
Cc1nn(CCOc2ccccc2)c(=O)n1-c1ccc(Cl)cc1 | 30.2* | 76.0* | 6.6% | 2.3% | 8.7% | 4.5%
CC(NC(=O)COc1ccc(Br)cc1)C1CCCO1 (centres undefined) | 0.6 | 20.9 | 5.1% | / | -1.7% | -22.2%
